# High-throughput results (PubChem)
# Sampled rows, rich in hits. Any-hit rate of the full collection: about 15%.
# TDP1 cell CPT: growth inhibition of DT40 Tdp1-/-;hTDP1 cells with camptothecin (screen for TDP1 inhibitors) | chicken DT40 Tdp1-/-;hTDP1 cells + 20 nM CPT, ATP luminescence, 48 h | Potency, µM (titrated, usually from 46.2 µM), hits mostly inhibitors | 420,000 tested, 12% active; further: nearly all actives have a fitted effect of over 55% in size
#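 Chicken DT40 Tdp1-/- cells complemented with human TDP1, 400 cells/well, exposed to compounds plus 20 nM camptothecin for at least 48 h at 37 C; viability read as ATP content by CellTiter-Glo luminescence.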
# ELG1 DNA repair: ELG1-dependent DNA repair inhibition; HEK293T ELG1-luciferase reporter, luminescence, 16 h; DNA damage induced by 5-fluorouridine; Potency, µM (titrated, usually from 46.1 µM), usual class: inhibitors; 330,000 tested, 2.3% active; AID 504467; further: nearly all actives have a fitted effect of over 55% in size
#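 5-Fluorouridine DNA damage + compound/DMSO, 2,000 cells/well, 16 h, 37 °C/5% CO2. ONE-Glo, 30 min RT, luminescence. Readout = decrease in reporter signal.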
# RORgamma inh: inhibitors of mouse ROR gamma transcriptional activity; P51450; Drosophila S2 Gal4-RORgamma UAS-luciferase reporter, 20 h; Potency, µM (titrated, usually from 53.6 µM), usual class: inhibitors; 310,000 tested, 5.4% active; further: nearly all actives have a fitted effect of over 60% in size
#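 Schneider cells (Drosophila), stable Gal4 DBD–ROR gamma + UAS-luc; 1 hr cmpd preincubation; Cu2+ induction 700 uM final; 20 hr ambient; luminescence.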
# 12-LOX inh: inhibitors of human 12S-lipoxygenase ALOX12; purified 12hLO, xylenol orange hydroperoxide absorbance; Potency, µM (top dose mostly 108 µM), hits mostly inhibitors; 580,000 tested, 1.1% active; AID 1671190
# Target sequence (P18054 whole entry, looked up): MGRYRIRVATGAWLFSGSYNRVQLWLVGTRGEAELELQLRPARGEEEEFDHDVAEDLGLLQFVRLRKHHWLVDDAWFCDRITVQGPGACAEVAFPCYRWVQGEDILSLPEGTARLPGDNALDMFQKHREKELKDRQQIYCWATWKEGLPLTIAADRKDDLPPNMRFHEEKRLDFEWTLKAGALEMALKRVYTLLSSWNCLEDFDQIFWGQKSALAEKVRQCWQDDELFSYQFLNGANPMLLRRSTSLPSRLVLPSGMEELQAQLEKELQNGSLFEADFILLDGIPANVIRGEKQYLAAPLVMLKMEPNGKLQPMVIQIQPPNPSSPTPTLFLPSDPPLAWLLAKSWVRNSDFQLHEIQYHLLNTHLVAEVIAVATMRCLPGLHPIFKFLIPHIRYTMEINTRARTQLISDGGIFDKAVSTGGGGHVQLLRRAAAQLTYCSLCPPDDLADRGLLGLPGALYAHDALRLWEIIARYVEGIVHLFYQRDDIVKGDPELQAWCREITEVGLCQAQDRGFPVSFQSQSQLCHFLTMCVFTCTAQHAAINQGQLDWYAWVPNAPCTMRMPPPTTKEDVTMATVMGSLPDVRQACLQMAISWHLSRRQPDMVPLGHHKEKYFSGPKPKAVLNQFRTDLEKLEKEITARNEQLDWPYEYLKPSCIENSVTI
#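 Purified human 12hLO (150 nM final) in 25 mM Hepes, 0.01% Triton X-100, pH 7.0 was preincubated 15 min at room temperature with compound. Then 40 uM arachidonic acid was added, 30 min. Hydroperoxide was read by Fe-XO absorbance ratio 573/405 nm.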
# Gal4-VP16 FLuc: Gal4-VP16 reporter inhibition counter-screen. Drosophila S2 Gal4-VP16 UAS-luciferase, luminescence, 20 h. Potency, µM (highest dose often 53.6 µM), hits mostly inhibitors. 310,000 tested, 3.5% active;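 further: Gal4-VP16 expression switched on by copper sulfate through the metallothionein promoter; nearly all actives have a fitted effect of over 50% in size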
# TDP1 cell noCPT: qHTS for Inhibitors of human tyrosyl-DNA phosphodiesterase 1 (TDP1): qHTS in cells in absence of CPT; Potency, µM (doses to about 46.2 µM), hits mostly inhibitors; AID 686978, 2013; 420,000 tested, 15% active; DT40 Tdp1-/- hTDP1 cells, no CPT, ATP luminescence, 48 h; further: nearly all actives have a fitted effect of over 55% in size
#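 DT40 Tdp1-/-;hTDP1 cells, no CPT (DMSO vehicle only), 400 cells/well; compounds pin-transferred; ≥48 hr, 37 °C; CellTiter-Glo 30 min RT dark, luminescence read.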
# Hits are given with their value; i = inactive; ? = inconclusive; nt = no result shown; [ ] = another dose, or the depositor's remark. The call rests on the fitted dose curve; in most records, active means well fitted curve in the direction sought with a large enough effect; inconclusive means small, poorly fitted or top-dose-only effect, or another doubt; inactive means no such curve, though single readings can be large; an effect the other way counts as inactive or inconclusive.
SMILES,TDP1 cell CPT,ELG1 DNA repair,RORgamma inh,12-LOX inh,Gal4-VP16 FLuc,TDP1 cell noCPT
CCOCCCNc1oc(-c2ccc(S(=O)(=O)N3CCCC3)cc2)nc1C#N,nt,nt,nt,i,nt,nt
Nc1nnnn1/N=C/c1ccccc1C(F)(F)F,12µM,i,i,i,i,18µM
CC[C@H]1CN(C(=O)NC(C)C)CC[C@H]1CC(=O)NC1CC1,nt,nt,nt,i,nt,nt
CCCCNC1=CC(=O)C(NCCCC)=CC1=O,23µM,nt,nt,i,nt,16µM
O=C(NNc1ccc(O)cc1)c1ccc(Br)cc1,21µM,5.8µM,i,?,i,12µM
CC(C)(C)NC(=O)CN1C(=O)NC2(CCCCC2)C1=O,nt,nt,nt,i,nt,nt
COc1ccc(C(=O)N2CCC3(CC2)N=C(c2ccccc2)NO3)cc1,nt,nt,nt,i,nt,nt
COC(=O)c1cc(C)nc2onc(-c3ccc(F)cc3)c12,nt,nt,nt,i,nt,nt
CCCNC(=O)CNC(=O)C1=NN(C)C(=O)CC1,nt,nt,nt,i,nt,nt
CCCCc1c(-c2ccccc2OC)ncn1Cc1ccc(F)cc1F,nt,nt,nt,i,nt,nt
CNC(=O)[C@@H](c1ccccc1F)N1CCC[C@H]1C(=O)NCc1ccncc1,nt,nt,nt,i,nt,nt
CC1(C)OC(=O)C2=C(C[C@@H](CCc3ccccc3)O[C@@H]2c2ccc(F)cc2)O1,?,nt,nt,i,nt,16.4µM
COc1ccc(-c2cc(N)n(S(=O)(=O)c3ccc(F)cc3)n2)cc1OC,18µM,5.8µM,i,i,?,12µM
COc1ccc(N2CCN(C(=O)c3ccc(C)c(NC(=O)c4nsc5ccccc45)c3)CC2)cc1,25.9µM,nt,nt,?,nt,?
CCN(CC)Cc1ccc(NC(=O)c2sc3cc(Cl)ccc3c2Cl)cc1,?,i,i,?,i,16µM
CCC(C)NCC(O)(c1ccc(Cl)cc1)c1ccc(Cl)cc1 (stereo not given),23µM,i,i,i,i,23µM
CCc1nnc(NC(=O)c2ccc(S(=O)(=O)N3CCCC(C)C3)cc2)s1 (stereo not given),i,i,i,i,i,i
COc1ccc(C)cc1NC(=O)C1CCC(CNS(=O)(=O)c2ccc3c(c2)CCCC(=O)N3)CC1 (stereo not given),9.2µM,nt,nt,i,nt,4.6µM
CCOC(=O)c1c(NC(=O)CSc2c[nH]c3ccccc23)sc2c1CCC2,?,i,i,i,i,13µM
CCn1nc(C)c(CNC(=O)[C@@H]2C[C@@H](O)CN2C2CCN(C(=O)c3cccc(OC)c3)CC2)c1C,nt,nt,nt,i,nt,nt
Cc1cccnc1NC(=S)NCCc1ccccc1,?,?,2.8µM,7.1µM,10µM,21µM
COc1ccc(CNC(=O)/C=C/c2ccc(S(=O)(=O)NCc3ccco3)cc2)cc1OC,?,?,?,i,i,25.9µM
COc1ccc(/C=N/NC(=O)c2ccc(N(C)S(=O)(=O)c3ccccc3)cc2)cc1,?,?,?,i,i,23µM
Cc1cc(OC(F)F)ccc1NC(=S)NCCc1ccccc1,i,i,7.9µM,?,10µM,?
CCOc1cccc(/C=N/NS(=O)(=O)c2ccc(C)c([N+](=O)[O-])c2)c1O,i,i,?,i,3.2µM,i
SMILES,TDP1 cell CPT,ELG1 DNA repair,RORgamma inh,12-LOX inh,Gal4-VP16 FLuc,TDP1 cell noCPT
O=C(c1cc2cc([N+](=O)[O-])ccc2oc1=O)N1CCOCC1,i,?,5µM,i,?,i
COc1ccccc1OCC(=O)Nc1ccncc1,i,i,i,i,i,?
Cc1ccc(S(=O)(=O)N2CCN(C(=O)c3cccs3)CC2)cc1C,i,?,i,i,i,?
O=C(CCc1cn(Cc2ccccc2Cl)c2ccccc12)NC1CCCCC1,?,nt,nt,i,nt,16µM
Cc1ccc(C)c(N2CCN(C(=O)C3CCN(c4nnc(-n5cccc5)s4)CC3)CC2)c1,nt,nt,nt,i,nt,nt
CN(C)C(=O)c1cccc(-c2cnc3c(NC=O)cc(-c4ccccc4N(C)C)cn23)c1,23µM,nt,nt,?,nt,16µM
Cc1c(C(=O)Nc2cccc([N+](=O)[O-])c2)csc1-c1ccccc1,?,?,?,i,i,?
Cc1ccc(-c2nc3ccc(Cl)cn3c2Nc2ccc3c(c2)OCCO3)o1,20.6µM,nt,nt,i,nt,16.4µM
CC(C)(C)OC(=O)N1CCC(c2c(C(=O)N3CCN(c4ccccc4F)CC3)cnn2C(C)(C)C)CC1,23.1µM,nt,nt,i,nt,?
CCN(CC)CCCNC(=O)c1ccc2c(SCC(=O)O)c3c(nc2c1)CCC3,nt,i,i,nt,i,nt
COC(=O)C(C)Sc1ccccc1C(=O)O (stereo not given),nt,nt,nt,i,nt,nt
Cc1[nH]n(-c2ccccc2)c(=O)c1N=Nc1ccc(F)cc1,i,?,i,i,?,i
O=C(Nc1cccc2cccnc12)c1ccc(Br)o1,i,?,?,i,i[0.365 µM],?
CCOc1ccc(S(=O)(=O)Nc2cc(OC)c(OC)cc2C(=O)O)cc1,i,i,i,?,i,i
O=[N+]([O-])c1ccccc1/C=C/C=N/n1c(-c2ccccc2)n[nH]c1=S,i,i,6.31µM,?,i,i
COc1cccc(N2C(=O)NC(=NC3CCCC3)C23CCN([S+](=O)([O-])c2cccc(OC)c2)C3)c1 (stereo not given),nt,nt,nt,i[6.33 µM],nt,nt
COC(=O)N1C(=O)[C@@](CC(C)C)(c2ccccc2)N1C(=O)OC,nt,?,?,nt,i,nt
CCOC(=O)c1sc2c(c1C)c(=O)n(Cc1ccccc1)c(=O)n2CCN(C)C,?,?,i,i,i,i
N#C/C(=C/c1cccc(F)c1)S(=O)(=O)c1ccc(Br)cc1,nt,nt,nt,22.4µM,nt,nt
Cn1cc(CN2CCCCCCNC(=O)[C@@H]3CCC[C@@H]32)c2ccccc21,nt,nt,nt,i,nt,nt
CCCCNC(=O)N1CCC2(CC1)C(=O)N(CC(=O)NC(C)c1ccccc1)CN2c1ccccc1 (stereo not given),nt,nt,nt,i,nt,nt
CCOC(=O)c1oc2nc(CC(C)C)c3c(c2c1N)CCC3,?,i,i,?,i,15µM
Cc1cc(N2C(=O)C(O)=C(C(=O)c3ccc(C)o3)C2c2cccc(Cl)c2)no1 (stereo not given),?,nt,nt,45µM,nt,?
Clc1ccc(-c2noc(CSc3nnc(Cc4cccs4)n3-c3ccccc3)n2)cc1,?,i,i,i,i,?
S=c1[nH]nc(COc2ccccc2)n1/N=C/c1ccc(Br)cc1,i,i,?,i,i,?
SMILES,TDP1 cell CPT,ELG1 DNA repair,RORgamma inh,12-LOX inh,Gal4-VP16 FLuc,TDP1 cell noCPT
COc1ccccc1-n1cc(C(=O)NC(C(=O)O)c2c(C)n[nH]c2C)cn1 (stereo not given),nt,nt,nt,i,nt,nt
Cc1ccc(C(O)c2ncc(-c3ccccc3)[nH]2)c(C)c1 (stereo not given),?,nt,nt,i,nt,i
Cc1sccc1C1C(C#N)=C(N)SC(N)=C1C#N,nt,i,i[0.365 µM],nt,nt,nt
COc1ccc2c(c1)cc(C(=O)Nc1ccc(F)cc1)n2C,nt,nt,nt,i,nt,nt
Cc1cccc(N=Nc2ccc(O)c3ncccc23)c1,7.31µM,?,0.112µM,?,0.0355µM,6.51µM
COc1cc(OC)c2c(C)c(CC(=O)Nc3ccc(Cn4cncn4)cc3)c(=O)oc2c1,nt,nt,nt,i,nt,nt
O=[S+]([O-])(c1cccs1)N1CCc2nc(C3CC3)nc(-c3ccc(Cl)cc3)c2CC1,nt,nt,nt,i,nt,nt
